# Screening results: PubChem BioAssay, National Center for Advancing Translational Sciences (NCATS)
# Most compounds without a hit are left out; they make up all but 2.8% or so of the library.
# POLK inh – DNA polymerase kappa (human) inhibition | Potency, µM (titrated, usually from 107 µM), without a hit: at the highest dose activity, negative = inhibition, hits mostly inhibitors | purified Pol kappa, fluorescent DNA synthesis assay, 10 min | actives 0.53% (n = 400,000); also: potency is read from the fitted curve at half-maximal effect; % is scaled to controls: 0 for no effect and ±100 for the full control effect
#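 Fluorescent qHTS in 1536-well format: enzyme (10 nM) and compound sat 15 min at room temperature before 50 nM substrate (final) was added. Signal taken at 0 and 10 min; no-enzyme buffer wells were negative controls.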
# POLH inh – DNA polymerase eta (human) inhibition | Q9Y253 | recombinant Pol eta, fluorescent DNA replication assay | Potency, µM (series often up to 114 µM), inactives show top-dose activity change, negative = inhibition, usual class: inhibitors | actives 1.2% (n = 390,000); also: potency is read from the fitted curve at half-maximal effect; % is scaled to controls: 0 for no effect and ±100 for the full control effect
#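 Fluorescent replication assay: 50 nM final substrate added after a 15 min room-temperature compound preincubation with 10 nM enzyme. Signal taken at 0 min and again at 10 min.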
# Pol beta inh – inhibitors of human DNA polymerase beta | Potency, µM (highest dose often 114 µM), for the others: at the top dose activity change, negative = inhibition, most hits filed as inhibitors | Pol beta primer extension/strand displacement, fluorescence kinetic | P06746 | actives 1.3% (n = 340,000) | AID 485314; also: potency is read from the fitted curve at half-maximal effect; % is scaled to controls: 0 for no effect and ±100 for the full control effect
#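 Pol beta (10 nM) and compounds were preincubated 15 min at room temperature, then 50 nM substrate (final) started primer extension/strand displacement. Reads were taken at 0 and 10 min; concentration-response data were fitted to a four-parameter Hill equation.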
# WRN helicase inh – WRN helicase (human) inhibition. Q14191. WRN helicase unwinding, fluorescent forked duplex, kinetic. Potency, µM (top dose mostly 114 µM), for the others: at the top dose activity change, negative = inhibition, hits mostly inhibitors. actives 0.46% (n = 360,000). AID 651768; also: potency is read from the fitted curve at half-maximal effect; % is scaled to controls: 0 for no effect and ±100 for the full control effect; nearly all actives have a fitted effect of over 55% in size
#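 Primary qHTS, 1536-well format. 20 nM WRN + compound, 15 min RT; start with 100 nM forked fluorophore/quencher duplex, 2 mM ATP (final); kinetic read ex 525/em 598 nm.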
# POLI inh – blocks human DNA polymerase iota activity; Q9UNA4; Pol iota fluorescent replication assay, 10 min; Potency, µM (titrated, usually from 115 µM), for inactives: at the highest dose activity, negative = inhibition, actives largely listed as inhibitors; actives 1% (n = 390,000); AID 588590; also: potency is read from the fitted curve at half-maximal effect
#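 Pol iota at 10 nM preincubated 15 min with compounds at room temperature; reaction started with fluorescent substrate, 50 nM final. Fluorescence read kinetically at 0 and 10 min; buffer-only wells as negative control.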
# PI5P4K alpha inh – inhibitors of human PI5P4K alpha; actives 1.2% (n = 330,000); P48426; max response, %; PI5P4Kalpha enzyme, ADP-Glo luminescence, 60 min; active compounds read low; active = max response of -50% or lower; inconclusive = between -30% and -50%; inactive = -30% or higher; also: value at the top dose of about 77 µM; % is scaled to controls: 0 for no effect and ±100 for the full control effect
# Target sequence (P48426 whole entry, looked up): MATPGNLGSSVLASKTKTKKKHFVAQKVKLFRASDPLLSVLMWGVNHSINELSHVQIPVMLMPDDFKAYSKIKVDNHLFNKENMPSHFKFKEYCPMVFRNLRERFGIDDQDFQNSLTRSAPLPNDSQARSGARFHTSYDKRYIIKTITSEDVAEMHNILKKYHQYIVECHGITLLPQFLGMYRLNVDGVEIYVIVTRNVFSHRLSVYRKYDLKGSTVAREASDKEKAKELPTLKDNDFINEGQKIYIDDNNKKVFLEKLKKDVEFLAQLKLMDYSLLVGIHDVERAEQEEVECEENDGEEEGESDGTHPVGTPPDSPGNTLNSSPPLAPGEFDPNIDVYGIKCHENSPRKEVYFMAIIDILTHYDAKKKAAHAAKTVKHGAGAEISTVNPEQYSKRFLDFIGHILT
#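 Compounds were pin-transferred onto PI5P4Kalpha and substrate in HEPES pH 7.4 buffer with EGTA, CHAPS and 5% DMSO. ATP (5 microM final) started the reaction, which ran 60 minutes at room temperature before ADP-Glo detection.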
# * hit, by the source's call; u = inconclusive; x = no result shown; ! = a repeat was not active; [ ] = another dose, or the depositor's remark. Unless noted, calls follow the shape of the dose curve; as a rule, active = well fitted curve in the direction sought with a large enough effect; inconclusive = small, poorly fitted or top-dose-only effect, or another doubt; inactive = no such curve, though single readings can be large; an effect the other way counts as inactive or inconclusive.
SMILES,POLK inh,POLH inh,Pol beta inh,WRN helicase inh,POLI inh,PI5P4K alpha inh
O=C(/C=C/c1cccs1)NC(=S)Nc1ccc(C(=O)O)cc1,12%,2%,-1%,1%,8%,-72*
COc1cc(/C=C2/C(=N)N3N=C(C)SC3=NC2=O)ccc1OS(=O)(=O)c1ccc(C)cc1,-4%,-17%,-3%,-29%,u,-18
O=C(CSc1ncnc2nc[nH]c12)c1ccc(Cl)cc1,-27%,-5%,15%,2%,u,-55*
Cc1cc2nc(/C(C#N)=C\c3ccc(-c4ccccc4C(=O)O)o3)[nH]c2cc1C,u,25µM*,u,-15%[11.6 µM],u,-27
O=c1cc(-c2ccc(O)c(O)c2)oc2cc(O)c([C@@H]3O[C@H](CO)[C@@H](O)[C@H](O)[C@H]3O)c(O)c12,20µM*,u,x,-18%,28µM*,-5
Cc1oc(S(=O)(=O)N2CCOCC2)cc1C(=O)Nc1ccc(Cl)cc1,-7%,-20%,0%,6%,52%,1
O=C(NC(=S)Nc1ccc(NC(=O)c2ccco2)cc1)c1ccccc1,11%,0%,45%,-11%[11.6 µM],89µM*,6
CCCc1ccc(OCc2nc(-c3ccc(NC(=O)c4ccco4)cc3)no2)cc1,-4%,-10%,35µM*,-10%,u,-14
COc1cccc(C(=O)NNC(=O)C(=O)Nc2ccc(C)c(Cl)c2)c1,-13%,-12%,79µM*,-5%,7%,8
O=C(CSc1ccc(-c2ccco2)nn1)c1ccccc1,u,-9%,11µM*,u,50µM*,u
COc1ccc(OCC(=O)NCC(c2ccc(OC)cc2)N2CCCCC2)cc1 (stereo unspecified),-2%,-3%,89µM*!,-1%,17%,4
O=C(NCc1cccc(CNC(=O)c2ccco2)c1)c1ccco1,-11%,1%,4%,-1%,21%,x
CCC(=O)N1CCCC(C)(C(=O)Nc2ccc(C)c(C)c2)C1 (stereo unspecified),x,x,x,11%,x,0
CCN(CC)c1ccc2c(C)c(Cl)c(=O)oc2c1,-24%,0%,-11%,-8%,9%,-2
O=C(Cn1c(=O)n(-c2ccc(F)cc2)c(=O)c2sc3ccccc3c21)N1CCCC1,-1%,-8%,11%,x,-2%,x
Oc1ccccc1Oc1c(F)c(F)nc(N2CCCC2)c1F,-7%[60.1 µM],-21%,45µM*,-16%,u,-16
CC(C)NC(=S)NNc1nc2ccccc2s1,2%,-21%,1%,u,41%,-67*
Cc1cccc(NS(=O)(=O)c2ccc(Cl)c(C(=O)Nc3ccccc3C)c2)c1,-1%,-13%,12%,x,1%,x
N=c1c2c3c(sc2ncn1Nc1ccccc1)CCC3,-13%,-4%,2%,1%,u,-14
CC(C)C[C@H](NC(=O)/C=C/[C@H]1O[C@@H](n2ccc(=O)[nH]c2=O)[C@H](O)[C@@H]1O)C(=O)O,x,x,x,-8%,x,0
O=C(O)CCc1ccc(-c2ccc(Cl)cc2)n1CC(=O)O,-9%,50µM*,u,-12%,u,x
CC1Cc2ccccc2N1C(=O)COC(=O)c1ccc(N(C)C)cc1 (stereo unspecified),50µM*,7.9µM*,x,56µM*,13µM*,-9
CC(C)=CC(=O)OCC(=O)Nc1ncc(Cl)c(C)c1Cl,u,79µM*,40µM*,u,u,x
COC/C=C/C1=CC2=CC(=O)C(C)(OC(=O)c3cnc4ccccc4n3)C(=O)C2=CN1Cc1ccc(OC)cc1 (stereo unspecified),u,28µM*,40µM*,-16%[57.1 µM],u,-15
O=C(N/N=C/c1ccc2ncccc2c1)c1ccco1,4%,0%,-2%,-29%[57.1 µM],60%,-77*
SMILES,POLK inh,POLH inh,Pol beta inh,WRN helicase inh,POLI inh,PI5P4K alpha inh
Oc1cccc(O)c1O,3µM*,x,x,x,x,x
COc1cc(OC)c(NC(=O)CCCn2nc(C)c3sc4ccccc4c3c2=O)cc1Cl,u,-18%,16µM*,x,u,x
CCOc1ccc(CNC(=O)Cn2nc(C)c3nn(-c4ccc(Cl)cc4)c(C)c3c2=O)cc1OC,-6%[60.1 µM],-11%,-5%,x,14%,x
NC(=NCc1ccc2c(c1)OCO2)NC(=O)c1ccccc1,-3%,79µM*,22%,u,-2%,3
Cc1c(NC(=O)c2ccc3nsnc3c2)cccc1[N+](=O)[O-],u,2%,15%,-2%,25µM*,-4
O=C(Nc1ccc(-c2nnc(-c3ccccc3)o2)cc1)C(F)(F)F,-16%,10%,29%,-2%,5%,-3
Cc1ccc(NC(=O)CSc2nc3cc(C(=O)NCC4CCCO4)ccc3c(=O)n2CC2CCCO2)cc1 (stereo unspecified),x,-15%,x,0%,x,4
COC(=O)Nc1ccc(S(=O)(=O)NNC(=O)c2c(O)c3ccccc3n(C)c2=O)cc1,6%,-1%,-23%,9%,3%,1
O=C(COc1cc2oc(=O)c3c(c2cc1Cl)CCC3)NCc1ccccn1,7%,4%,7%,-10%,-16%,0
CCC(=O)OCCNc1cc(SCCC(=O)OC)c2nonc2c1[N+](=O)[O-],2%,-11%,1%,-9%,u,-7
COc1ccccc1/C=C/C=N/NC(=O)Cc1cccn1C,-12%,u,-13%,-5%[57.1 µM],50µM*,u
O=c1cc(/C=C/c2c(F)cccc2Cl)[nH]c2ccccc12,-10%,11µM*,27%,-27%[57.1 µM],13%,-1
CCC(=O)n1nc(-c2ccco2)nc1SCc1ccccc1,-4%,-8%,22µM*,-2%,14%,3
CCOc1ccccc1-n1c(SCC(=O)Nc2ccc(CC)cc2)nc2n[nH]c(C)c2c1=N,-3%,-7%,0%,-5%,17%,-4
COc1ccc(C(=O)COC(=O)/C=C/c2ccco2)cc1F,u,u,x,-5%,35µM*,-28
C(=C\c1nc2ccccc2s1)/c1ccc2c(c1)OCO2,0%,x,x,x,1%,x
COc1ccc(CN2[C@@H](CC(=O)O)c3ccc(/C=C/C(=O)O)cc3S2(=O)=O)cc1,35µM*,x,x,x,50µM*,x
c1cncc(CNc2ncnc3ccc(-c4ccoc4)cc23)c1,u,-4%,x,x,31%,x
